Results taken from PubChem BioAssay AID652104 (National Center for Advancing Translational Sciences (NCATS), 2013).
Screen size: about 410,000 compounds; about 7,200 (1.8%) were called active. About 7% were inconclusive and are not listed. Calls follow the shape of the dose curve; as a rule, active = well fitted activation curve with a large enough effect; inconclusive = small, poorly fitted or top-dose-only effect, or another doubt; inactive = no such curve, though single readings can be large or run the other way. What follows is part of a selection rich in actives, with near analogues and random picks from the rest.

Assay: qHTS of TDP-43 Inhibitors; also: nearly all actives have a fitted effect of over 50% in size; as to growth rescue (activation): % of control where 0% means no effect
Details: TDP-43 expressing yeast growth rescue, BacTiter-Glo, 24 h; series mostly up to 46.1 µM; growth rescue (activation): at the top concentration
Procedure, shortened: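 Cell-based yeast growth screen: TDP-43 expression induced in galactose, inoculum OD600=0.02 after raffinose pregrowth to mid-log. Read-out BacTiter-Glo luminescence at 24 hr, 30 deg C; inhibition of toxicity seen as signal increase.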
Potency is read from the fitted curve at half-maximal effect.

Structure (SMILES)	growth rescue (activation)	Potency
O=C(Cn1nc(Cc2cccnc2)c2ccccc2c1=O)N1CCN(c2ccccc2F)CC1	-3.56% (inactive)	–
CN(c1ccccc1)S(=O)(=O)c1cccc(C(=O)NNC(=O)c2ccncc2)c1	11.6% (inactive)	–
Cc1ccccc1S(=O)(=O)NC(=O)C1(C)CCN1C(=O)Cc1ccc(Cl)cc1Cl (stereo not drawn)	0% (inactive)	–
Cc1ccc(-c2cnc(C3CC3)o2)cc1S(=O)(=O)Nc1cccc(C)c1C	17% (inactive)	–
CCOc1ccc(CNC(=O)C2CCCN(S(=O)(=O)N(CC)c3ccc(OCC)cc3)C2)cc1 (stereo not drawn)	18% (inactive)	–
Cc1cc2nc(-c3ccco3)c(Cc3cccc(F)c3)n2c(C)c1Br	–	3.16 µM (active)
CCn1cc(C(=O)N2CCN(c3cc(Cl)ccc3C)CC2)c(=O)c2cc(S(=O)(=O)N3CCCC3)ccc21	15.1% (inactive)	–
CCc1ccc(C2C(C(=O)Nc3ccccc3)=C(C)Nc3c(C(=O)Nc4ccc(C)cc4)cnn32)cc1 (stereo not drawn)	8.86% (inactive)	–
Cc1ccc(C(=O)Nc2cc3c(cc2N2CCCC2)n(C)c(=O)c(=O)n3C)cc1	-6.47% (inactive)	–
Cc1ccc2c(c1)c1ncnc(N3CCc4ccccc4C3)c1n2C	–	22.4 µM (active)
Cc1ccccc1CNC(=O)CSc1nnc(C)c2c(C)n(-c3ccccc3)nc12	-0.0928% (inactive)	–
CCCCN(C(=O)CSCC(=O)Nc1ccc(OC)cc1)c1c(N)n(CCC)c(=O)[nH]c1=O	13.8% (inactive)	–
COC(=O)c1ccc2nc(C3CCCCC3)c(Cc3cccc(F)c3)n2c1	12.6% (inactive)	–
Cc1cc(NC(=O)CSCc2nc(-c3cccc(Cl)c3)oc2C)no1	-9.69% (inactive)	–
CCc1ccc(NC(=O)c2cc(S(=O)(=O)NC3CCCCCC3)ccc2F)cc1	19.2% (inactive)	–
O=C(c1cccc(Cl)c1)N1CCN(CCc2ccncc2)CC1	-9.8% (inactive)	–
Cc1ccccc1-c1csc(C(O)c2cccc(Cl)c2)n1 (stereo not drawn)	8.26% (inactive)	–
O=C(c1cnn(-c2ccc(F)cc2)c1-n1cccc1)N1CCN(c2ccc(F)cc2)CC1	–	25.1 µM (active)
O=C(Nc1nnc(S(=O)(=O)N2CCCc3ccccc32)s1)c1cccc(F)c1	18.6% (inactive)	–
Cc1cccc(OCCSc2nc3ccc(NC(=O)COc4ccccc4C)cc3s2)c1	-10.4% (inactive)	–
CCC(=O)N1c2ccccc2CC1C(=O)N1CCN(c2cccc(OC)c2)CC1 (stereo not drawn)	0% (inactive)	–
Cc1cccc(Oc2c([N+](=O)[O-])c(=O)n(C)c3ccccc23)c1	–	11.2 µM (active)
CCn1c(=S)[nH]c2sc3c(c2c1=O)CCCCC3	7.77% (inactive)	–
COC(=O)c1cnn(-c2ccc(C(=O)Nc3ccc(OC(F)(F)F)cc3)cc2)c1N	12.1% [at 9.22 µM] (inactive)	–
COc1ccccc1NC(=O)c1cc(C2CC2)nc2c1c(C)nn2-c1ccc(C)cc1	0% [at 9.22 µM] (inactive)	–

Structure (SMILES)	growth rescue (activation)	Potency
COc1cccc(C(=O)Oc2cc(C)[nH]c(=O)c2[N+](=O)[O-])c1	-7.6% (inactive)	–
O=C(Nc1cccc2ccccc12)NC1CC1	4.47% (inactive)	–
CCOC(=O)c1cccc(NC(=O)CCn2nnc3ccccc32)c1	-14.2% (inactive)	–
CC(Cc1cccs1)N(Cc1ccc(Cl)cc1)C(=O)c1ccncc1 (stereo not drawn)	–	35.5 µM (active)
COc1ccccc1CNC(=O)CCCn1c(=O)c2ccccc2n(CC(=O)Nc2ccc(C)cc2Cl)c1=O	9.64% (inactive)	–
O=C(CSc1nc2ccccc2o1)N1CCN(c2ccc(Cl)cc2)CC1	23.8% (inactive)	–
CC(C)NC(=O)c1ccc(Sc2ccccc2)c([N+](=O)[O-])c1	-0.383% (inactive)	–
Clc1cccc(Cc2c(-c3cccc(Cl)c3)nc3ccc(Cl)cn23)c1	–	12.6 µM (active)
O=C(COC(=O)/C=C/c1ccc2c(c1)OCO2)NC1CCS(=O)(=O)C1 (stereo not drawn)	-7.5% (inactive)	–
Cc1ccc(C)n1-c1nnc(N2CCC(C(=O)NCc3ccccc3Cl)CC2)s1	7.93% (inactive)	–
CCOc1ccc(C(=O)N2CCN(CCc3ccccn3)CC2)cc1	19.5% (inactive)	–
O=C1C=C(c2ccnc3cc(Cl)ccc23)C[C@@H](c2ccc3c(c2)OCO3)C1	–	22.4 µM (active)
Cc1ccc(C(=O)OCc2nc(N)nc(Nc3ccccc3C)n2)cc1	–	12.6 µM (active)
COc1ccc(C(=O)NCC(c2ccc(N(C)C)cc2)N2CCc3ccccc32)c(OC)c1 (stereo not drawn)	7.72% (inactive)	–
CCN(c1ccc(Cl)cc1)S(=O)(=O)c1nnc(NC(=O)c2ccco2)s1	7.64% (inactive)	–
COc1ccc(OCc2ccc(-c3nc(C#N)c(N4CCN(c5ccccc5)CC4)o3)o2)cc1	6.14% (inactive)	–
Cc1cccc(N2CCN(c3c(CN4CCCC4)c(=O)oc4ccccc34)CC2)c1C	9.53% (inactive)	–
C=C1C(=O)OC2C1CCC(C)=CCCC1(C)OC21 (stereo not drawn)	–	14.1 µM (active)
COc1ccc(NC(=O)CCCN2C(=O)CCn3nc(-c4cn(C)c5ccccc45)cc32)cc1OC	14.9% (inactive)	–
COc1cc(NC(=O)Cn2nc(-c3ccc(C)c(C)c3)ccc2=O)cc(OC)c1	14.8% (inactive)	–
Cc1ccc(Nc2ccc3cc(S(=O)(=O)N4CCCCC4)ccc3n2)cc1F	21.6% (inactive)	–
O=C(Nc1ccc2nc(SCC(=O)N3CCCc4ccccc43)sc2c1)c1ccc(Cl)cc1	-7.69% (inactive)	–
COc1cccc(N2CCN(C(=O)CCCCCn3c(=O)[nH]c4ccccc4c3=O)CC2)c1	13% (inactive)	–
O=C(CSc1nc2c(c(=O)[nH]1)CN(Cc1ccc(F)cc1)CC2)Nc1ccccc1Cl	14.4% (inactive)	–
COc1ccc(N2CCN(C(=O)CCSCc3ccccc3F)CC2)cc1	10.3% (inactive)	–

Structure (SMILES)	growth rescue (activation)	Potency
CCc1nnc(SCc2c(F)cccc2Cl)c2cc3sccc3n12	-0.933% (inactive)	–
CC(C)NC(=O)c1nn(-c2ccccc2F)nc1CO	2.75% (inactive)	–
Cc1ccc2nc3c(cc(C(=O)NC4CCCCC4)c(=N)n3C(C)C)c(=O)n2c1	19.8% (inactive)	–
CSc1nc(=O)c2c(n1C)NC(=O)CC2c1ccccc1OC(C)C (stereo not drawn)	5.81% [at 9.22 µM] (inactive)	–
CCOc1ccc(N(Cc2ccccc2)C(=O)c2nc(S(C)(=O)=O)ncc2Cl)cc1	–	17.8 µM (active)
CCOc1ccc(CCNC(=O)Cn2nc(CC)n3c(cc4sc(CC)cc43)c2=O)cc1OCC	10.3% (inactive)	–
Cc1coc(C)c1C(=O)CC1(O)C(=O)N(C)c2ccc(Cl)cc21 (stereo not drawn)	-11.5% (inactive)	–
CCc1cc2c(N3CCN(c4nnc(CC)s4)CC3)ncnc2s1	–	17.8 µM (active)
COc1ccc(NC(=O)c2ccco2)cc1NC(=O)COc1ccc(C)c(C)c1	19.3% (inactive)	–
COc1cccc(-c2nnc3n(CCc4ccccc4)c(=O)c4ccccc4n23)c1O	8.42% (inactive)	–
Cc1cc(C=O)c(C)n1-c1ccc(NC2CCCCC2)c([N+](=O)[O-])c1	–	35.5 µM (active)
CC(C)Cn1c(C2CC(=O)N(c3ccccc3Cl)C2)nc2ccccc21 (stereo not drawn)	25.5% (inactive)	–
CCc1cccc(C)c1Nc1c(-c2ccc(N(C)C)cc2)nc2ncccn12	-4.39% (inactive)	–
O=C(Oc1ccc(F)cc1)N1CCOCC1	-18.8% (inactive)	–
COc1ccc(-c2cc3nc(C)c(CCC(=O)NC(C)CCc4ccco4)c(C)n3n2)c(OC)c1 (stereo not drawn)	–	17.8 µM (active)
Cc1ccc2nc(COc3cccc(NC(=O)c4cccc(Cl)c4)c3)cc(=O)n2c1	9.56% (inactive)	–
CCOc1ccc(C2CC(=O)c3c([nH]c(C(=O)OCc4ccccc4)c3C)C2)cc1 (stereo not drawn)	13.5% (inactive)	–
CCOc1ccc(NC(=O)Cn2c(C)ccc(C#N)c2=O)cc1	-1.23% (inactive)	–
CCOc1ccc(NC(=O)c2ccc(CSc3nnnn3C)cc2)cc1	-9.01% (inactive)	–
O=C(CSc1ccc2nnc(-c3ccccc3)n2n1)N1CCCc2ccccc21	7.54% (inactive)	–
COc1ccccc1CCNC(=O)c1cccn1-c1nnc(N2CCCCC2)s1	-17.6% (inactive)	–
Cc1ccc(-c2nnc(Nc3cccc(Br)c3)c3ccccc23)cc1S(=O)(=O)NCC1CCCO1 (stereo not drawn)	0% (inactive)	–
CCCCC(CC)CNC(=O)C1CCN(S(=O)(=O)c2cccc3nsnc23)CC1 (stereo not drawn)	-7.96% (inactive)	–
Cc1cccc(Nc2cc(C)nc(-n3nc(C)cc3C)n2)c1	20.6% (inactive)	–
Cc1c(Cl)cccc1NC(=O)C(=O)NCCc1csc2nc(-c3ccccc3F)nn12	29.8% (inactive)	–

Structure (SMILES)	growth rescue (activation)	Potency
CCOC(=O)C1CCCN(C(=O)c2ccc3c(c2)sc2nc(-c4ccc(CC)cc4)cn23)C1 (stereo not drawn)	19.4% (inactive)	–
CS(=O)(=O)N(CC(O)Cn1c2ccccc2c2ccccc21)c1cccc2ccccc12 (stereo not drawn)	-13.6% (inactive)	–
COc1ccc(-c2nc3ccccc3o2)cc1NC(=O)c1cc([N+](=O)[O-])ccc1N1CCOCC1	13.1% (inactive)	–
CCn1c(CNS(=O)(=O)c2ccc(Cl)cc2)n[nH]c1=S	-8.25% (inactive)	–
Cc1cc(C)nc(-n2ncc3c2CC(c2ccc(C(C)C)cc2)CC3=O)n1 (stereo not drawn)	–	28.2 µM (active)
CCc1cccc(C)c1NS(=O)(=O)c1ccc(-c2cc(C)no2)s1	6.01% (inactive)	–
CCCC(=O)Nc1cc2nn(-c3ccccc3)nc2cc1C	20.7% (inactive)	–
Clc1ncn(CCOc2ccccc2)c1Cl	–	17.8 µM (active)
COc1ccc(C(=O)NC(=S)NNC(=O)CCc2ccccc2)cc1	–	17.8 µM (active)
COC(=O)c1ccc2nc(-c3ccc(C)cc3)c(Cc3ccc(OC)cc3C)n2c1	22.3% (inactive)	–
CCOc1cccc2c1N[C@@H](c1ccc(C(=O)O)cc1)[C@H]1CC=C[C@@H]21	28% (inactive)	–
Cc1ccc(C(=O)O/N=C(\N)c2ccccn2)cc1Cl	–	7.08 µM (active)
CCn1cc2nc(SCc3ccccc3Cl)n(CCc3ccccc3)c(=O)c2n1	-12% (inactive)	–
CCCCNc1c(-c2cccc(Sc3ccc(OC)cc3)c2)nc2ccccn12	-91.7% (inactive)	–
CCCn1c(=N)n(CC(O)COc2ccccc2OC)c2ccccc21 (stereo not drawn)	13.5% (inactive)	–
Cc1ccccc1C(CC(=O)c1cccs1)C(C#N)C#N (stereo not drawn)	–	17.8 µM (active)
CCC(=O)N1CCc2cc(CNC(=O)Nc3ccccc3Cl)ccc21	22.9% (inactive)	–
COc1ccc(CCNc2nc3c(-c4cccc(F)c4)nnn3c3ccccc23)cc1OC	17.4% (inactive)	–
CCOC(=O)c1ccc(NC(=O)CC2C(=O)N(c3cccc(OC)c3)C(=O)N2C2CCCCC2)cc1 (stereo not drawn)	-1.66% (inactive)	–
Cc1ccc(Cc2c(-c3ccco3)nc3ccc(Cl)cn23)cc1	–	6.31 µM (active)
S=C(NCC1CCCO1)N1CCN(c2ccc(Cl)c(Cl)c2)CC1 (stereo not drawn)	–	22.4 µM (active)
Brc1ccc(C2=CC(c3ccco3)n3ncnc3N2)cc1 (stereo not drawn)	–	12.6 µM (active)
Cc1cccc(Cn2c(SCc3ccc(C(=O)N4CCC(C)CC4)cc3)nc3ccncc32)c1	-2.39% (inactive)	–
